Values joined by “and” are separate entries in the source; they are usually repeats but may differ in a detail not shown here. Identical values can stand only once. Records with an inconclusive call do not appear. Active and inactive are the calls of the source. Calls come from the whole dose curve; as a rule, active = well fitted curve in the direction sought with a large enough effect; inconclusive = small, poorly fitted or top-dose-only effect, or another doubt; inactive = no such curve, though single readings can be large; an effect the other way counts as inactive or inconclusive.
Legend:
[1] = target: Cellular tumor antigen p53 (Homo sapiens) (UniProt P04637); assay: Primary qHTS for small molecule compounds that upregulate eGFP-tagged delta133p53alpha (in N-terminal) cells. (AID 2060322); conditions: NCI-H358 eGFP-delta133p53alpha fluorescence, 24 h; activation: active compounds read high; note: nearly all actives have a fitted effect of over 75% in size; note: potency is the fitted concentration of half-maximal effect;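 for activation: 0% = DMSO vehicle and 100% = reference activator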
Cellular tumor antigen p53 (Homo sapiens), sequence (P04637 whole entry, looked up): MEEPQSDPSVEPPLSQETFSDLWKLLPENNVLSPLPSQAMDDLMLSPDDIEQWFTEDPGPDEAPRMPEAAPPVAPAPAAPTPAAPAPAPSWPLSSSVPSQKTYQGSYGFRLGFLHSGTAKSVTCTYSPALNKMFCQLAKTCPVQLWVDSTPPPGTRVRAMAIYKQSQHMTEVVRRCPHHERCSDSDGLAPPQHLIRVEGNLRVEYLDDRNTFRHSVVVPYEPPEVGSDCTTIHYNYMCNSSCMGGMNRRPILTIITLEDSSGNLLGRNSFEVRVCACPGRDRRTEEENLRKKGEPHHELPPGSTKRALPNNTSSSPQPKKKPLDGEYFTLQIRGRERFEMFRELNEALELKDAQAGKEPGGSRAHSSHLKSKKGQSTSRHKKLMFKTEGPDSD
Method in brief: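 NCI-H358 cells pre-induced 24 h with 10 ng/ml doxycycline to express N-terminal eGFP-delta133p53alpha, then dosed 24 h at 37C without doxycycline; fixed, Hoechst-stained, GFP intensity by laser scanning cytometry, normalized to DMSO (0%) and 57.5 uM 5-azacytidine (100%).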

[2] = BET inhibitor-based combinations targeting novel dependencies in MECOM-rearranged (r) AML: SET-2 cell line (AID 2202231); conditions: SET-2 AML cells viability, CellTiter-Glo luminescence, 48 h; viability: active compounds read low, concentration not given here; note: nearly all actives have a fitted effect of over 35% in size; note: potency is the fitted concentration of half-maximal effect;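 for viability: plate controls were DMSO treated cells for no effect and wells without cells for full effect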
Method in brief: (§1)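 A 48 hr incubation preceded viability reading by CellTiter-Glo, with 15 min room-temperature development. Dose series had 11 points; normalization used DMSO and empty wells; AUC was computed and mean-centered per line as Z-AUC.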

[3] = BET inhibitor-based combinations targeting novel dependencies in MECOM-rearranged (r) AML: MV-4-11 cell line (AID 2202233); conditions: MV-4-11 AML viability, CellTiter-Glo luminescence, 48 h; series mostly up to 46 µM; note: nearly all actives have a fitted effect of over 45% in size; note: potency is the fitted concentration of half-maximal effect
Method in brief: (§2)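 Each compound is tested in an 11-point concentration series against 500 seeded cells/well for 48 hr. The luminescent viability signal is normalized to DMSO and blank wells, then reduced to AUC and a cell-line-centred Z-AUC.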

[4] = BET inhibitor-based combinations targeting novel dependencies in MECOM-rearranged (r) AML: HNT-34 cell line (AID 2202234); conditions: HNT-34 AML viability, CellTiter-Glo luminescence, 48 h; series mostly up to 46 µM; note: nearly all actives have a fitted effect of over 35% in size; note: potency is the fitted concentration of half-maximal effect
Method in brief: as §2

[5] = BET inhibitor-based combinations targeting novel dependencies in MECOM-rearranged (r) AML: UCSD-AML1 cell line (AID 2202235); conditions: UCSD-AML1 AML cells viability, CellTiter-Glo, 48 h; series mostly up to 46 µM; note: nearly all actives have a fitted effect of over 40% in size; note: potency is the fitted concentration of half-maximal effect
Method in brief: as §2

[6] = BET inhibitor-based combinations targeting novel dependencies in MECOM-rearranged (r) AML: AML-191 cell line (AID 2202236; note: nearly all actives have a fitted effect of over 35% in size; note: potency is the fitted concentration of half-maximal effect); conditions: AML-191 viability, CellTiter-Glo luminescence, 48 h; series mostly up to 46 µM
Method in brief: as §1

[7] = BET inhibitor-based combinations targeting novel dependencies in MECOM-rearranged (r) AML: OCI-AML3 cell line (AID 2202232); conditions: CellTiter-Glo luminescence, 48 h; Potency: OCI-AML3 viability; series mostly up to 46 µM; note: nearly all actives have a fitted effect of over 35% in size; note: potency is the fitted concentration of half-maximal effect
Method in brief: as §1

[8] = BET inhibitor-based combinations targeting novel dependencies in MECOM-rearranged (r) AML: AML-194 cell line (AID 2202237; note: nearly all actives have a fitted effect of over 40% in size; note: potency is the fitted concentration of half-maximal effect); conditions: AML-194 (MECOM-r AML) viability, CellTiter-Glo, 48 h; series mostly up to 46 µM
Method in brief: as §1

[9] = target: Retinaldehyde dehydrogenase 3 (Homo sapiens) (UniProt P47895); assay: qHTS for Inhibitors of the Aldehyde Dehydrogenase Family (ALDH1A3) Primary screen (AID 2061315); conditions: ALDH inhibition qHTS; series mostly up to 56 µM;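 note: plate controls were DMSO vehicle for no effect and reference inhibitor for full effect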

c1ccc2c(CN3CCNCC3)cccc2c1
inactive: activation [1] 12.1% | viability [2] 115% | Potency [3] | Potency [4] | Potency [5] | Potency [6]

Cc1sc2c(c1C)C(c1ccc(Cl)cc1)=NC(CC(N)=O)c1nnc(C)n1-2 (stereo unspecified)
inactive: activation [1] -1.12%
active: Potency [2] 0.263 µM | Potency [7] 0.0934 µM | Potency [3] 0.0661 µM | Potency [4] 148 nM

COCC1(CO)C(=O)C2CCN1CC2 (stereo unspecified)
active: Potency [7] 4.68 µM | Potency [4] 5900 nM | Potency [5] 5.25 µM | Potency [6] 10.5 µM | Potency [8] 10.5 µM
inactive: activation [1] -22.4%

Cc1ncc(OC[C@@]2(c3cccc(F)c3)C[C@H]2C(=O)Nc2ccc(F)cn2)c(C)n1
inactive: activation [1] -13.1% | viability [2] 92.7% | Potency [7] | Potency [4] | Potency [5] | Potency [6] | Potency [8]

CN[C@@H]1Cc2cccc3[nH]c(=O)n(c23)C1
inactive: activation [1] 31.7% | viability [2] 120% | Potency [3] | Potency [4] | Potency [5] | Potency [6]

CC(C)(O)C(=O)Nc1ccc([N+](=O)[O-])c(C(F)(F)F)c1
active: Potency [3] 16.6 µM
inactive: activation [1] -14.4% | Potency [5]

O=C1CC[C@@]2(O)[C@H]3Cc4ccc(O)c5c4[C@@]2(CCN3CC2CC2)[C@H]1O5
inactive: activation [1] -5.99% and 2.51% | viability [2] 123% | Potency [7] | Potency [4] | Potency [5]

O=S(=O)(CC1CS1)c1ccc(Oc2ccccc2)cc1 (stereo unspecified)
inactive: activation [1] -10.4%
active: Potency [7] 16.6 µM

CC(=O)OCC1=C(C(=O)O)N2C(=O)[C@@H](N)[C@H]2SC1
inactive: activation [1] 19.8% and -5.67% | Potency [9]

CCOC(=O)c1c(C(C#N)=CN)c2ccc(Cl)c(Cl)c2n1C
inactive: activation [1] -1.37% | viability [2] 114% | Potency [7] | Potency [4] | Potency [5] | Potency [6] | Potency [8]

O=C(O)CCCc1ccc(N(CCCl)CCCl)cc1
active: Potency [5] 2.95 µM
inactive: activation [1] 7.53% and 20.9% | Potency [3]

O=c1[nH]c2ccccc2n1C1CCN(Cc2ccc(-c3[nH]c4cc5ncnc5cc4nc3-c3ccccc3)cc2)CC1
inactive: activation [1] 5.59% | viability [2] 104%
active: Potency [7] 9.34 µM | Potency [3] 14.8 µM | Potency [8] 20.9 µM

C#CC1(O)CCC2C3CCC4=CC(=O)CCC4(C)C3CCC21C (stereo unspecified)
inactive: activation [1] 2.51% | viability [2] 107% | Potency [4] | Potency [6] | Potency [8]

COc1ccc(C(=O)c2c(C)n(CCN3CCOCC3)c3cc(I)ccc23)cc1
inactive: activation [1] 27.2%
active: Potency [2] 13.2 µM | Potency [7] 9.34 µM | Potency [3] 8.33 µM | Potency [6] 6.61 µM

COc1ccc(C(=O)c2c(C)n(CCN3CCOCC3)c3ccccc23)cc1
active: Potency [2] 8.33 µM | Potency [7] 3.72 µM | Potency [5] 1.86 µM | Potency [6] 2.63 µM | Potency [8] 1.48 µM
inactive: activation [1] 1.02%

C#C[C@]1(O)C=C[C@H]2[C@@H]3CCC4=CC(=O)CC[C@@H]4[C@H]3CC[C@@]21CC
inactive: activation [1] 10.7% | viability [2] 95.4% | Potency [6]

C[C@]12CC[C@@H]3[C@@H](CCC4=CC(=O)CC[C@@H]43)[C@@H]1CC[C@@H]2OC(=O)CCc1ccccc1
inactive: activation [1] 7.88% | viability [2] 104% | Potency [6] | Potency [8]
active: Potency [3] 18.6 µM

CN(C)CCN(C)CCc1ccc(Cl)c(Cl)c1
inactive: activation [1] 12% | viability [2] 103% | Potency [7] | Potency [6] | Potency [8]

Fc1ccc(C(OCCN2CCN(CCCc3ccccc3)CC2)c2ccc(F)cc2)cc1
inactive: activation [1] 0.57% and -55.2%
active: Potency [2] 23.5 µM | Potency [3] 10.5 µM | Potency [5] 26.3 µM

CC1=C(O)C(=O)C=C2C1=CC=C1[C@@]2(C)CC[C@@]2(C)[C@@H]3C[C@](C)(C(=O)O)CC[C@]3(C)CC[C@]12C
active: Potency [1] 17.2 µM | Potency [3] 0.662 µM | Potency [4] 934 nM | Potency [5] 1.05 µM | Potency [8] 1.18 µM

COc1cccc2c1C(=O)c1c(O)c3c(c(O)c1C2=O)C[C@@](O)(C(=O)CO)CC3OC1CC(N2CCOC(OC)C2)C(O)C(C)O1 (stereo partly specified)
active: Potency [1] 0.0276 µM | Potency [2] 0.0033 µM | Potency [7] 0.0047 µM | Potency [5] 0.0047 µM | Potency [6] 0.0053 µM | Potency [8] 0.0042 µM

COC[C@@H](NC(C)=O)C(=O)NCc1ccccc1
inactive: activation [1] -5.83% | Potency [3] | Potency [4] | Potency [6] | Potency [8]

Source: PubChem BioAssay (NCATS)
